# In the OligoGym collection:
# Target: STARD3NL
# Assay: pooled miR-30 sensor sort-seq; sequence = guide strand
# Settings: shRNA
# Note: reference of the scale not given here.
row,Sequence,sensor-assay potency score (higher = more potent)
1,TATTACAATAAATAAATCTTTA,-1.13
2,TTGAAATCCAGGAACCACGTCT,0.74
3,TACTTCAATATATTAAGTCTTT,-0.927
4,TTAGCTGTTCAATAAAGCCAGC,-0.902
5,TAAATAAATCTTTATTAGCTGT,-0.476
6,TTCAACTTTACTGTCGACAGGG,0.68
7,TGAAGCATCCTGAACTATCAGG,-0.809
8,TTTGCTAGTAAAAAGGCACTGG,0.563
9,TTGATTAGGAATACAGCACAAG,-0.839
10,TTTCTTCTTCTGCTTCTTGAGG,-0.759
11,TTTAAATCGAAAAACTGCCAGA,-0.348
12,TTTAACTCTATTATCCACAGTA,0.804

# Target: STARD3
# Assay: as above
# Settings: shRNA
row,Sequence,sensor-assay potency score (higher = more potent)
1,TAGGACTTTGAAGTCAAGGAAC,-1.37
2,TTATTCTTCTCAAACTTCCAGT,-0.167
3,TGTGTTGGTATTCAGTTCGATG,-1.58
4,TTAAGAATCCAGACAAAGGTGC,-0.169
5,TTCAGGATAAACGTCTTGCCGT,-0.566
6,TTGACAATGAGGAATGCACTGG,0.205
7,TTCATTATTCTTCTCAAACTTC,-0.376
8,TTGTTCCACAGCACCATCCTCT,-0.73
